“And” between values parts separate entries of the source, which are not always exact repeats. Equal values may be shown once. Records with an inconclusive call do not appear. A call without a number means that no potency is given here. Values without a mark were called inactive. The source made the active and inactive calls. Calls come from the whole dose curve; as a rule, active = well fitted cell-killing curve with a large enough effect in the repeat runs; inconclusive = weak or mixed curves, or effect the other way; inactive = flat fitted curve, though single readings scatter.
Potency is the fitted concentration of half-maximal effect.

The test is described as follows: Nuclear factor erythroid 2-related factor 2/antioxidant responsive element (Nrf2/ARE) small molecule agonists: qHTS cell viability counter screen in human keratinocytes (AID 1919968). Note: nearly all actives have a fitted effect of over 55% in size. The note with it: KeratinoSens HaCaT ARE cells viability, CellTiter-Fluor, 24 h; series mostly up to 92.4 µM. From the text: U.S. Tox21 Program National Center for Advancing Translational Sciences [NCATS] Division of Preclinical Innovation [DPI] U.S. Environmental Protection Agency [EPA] National Institutes of Environmental Health Sciences [NIEHS] National Toxicology Program [NTP] U.S. Food and Drug Administration [FDA] Tox21 Assay Overview: Oxidative stress has been implicated in the pathogenesis of a variety of diseases ranging from cancer to neurodegeneration. The antioxidant response element (ARE) signaling pathway plays an important role in the amelioration of oxidative stress. The KeratinoSens (Givaudan, Switzerland) is an in vitro test method which quantifies luciferase induction as a measure of activation of Keap1-Nrf2-antioxidationt/electrophile response element (ARE) dependant pathway in HaCaT human keratinocytes stably transfected with a selectable plasmid. The KeratinoSens assay is a cell-based assay with a reporter cell line to detect potential skin sensitizers by their ability to induce the Nrf2/ARE-response. The activation of the report gene under culture conditions can be detected by ONE-Glo Luciferase Assay System (Promega, Madison, WI). This cell line has been used to screen the Tox21 10K compound library to identify agonists that induce oxidative stress. The cytotoxicity of the Tox21 compound library against the KS-ARE cell line was tested in parallel by measuring the cell viability using CellTiter- Fluor assay system (Promega, Madison, WI) in the same wells.
Tox21 Assay Protocol Summary: HaCaT derived cell line KeratinoSens were dispensed at 1,500 cells/5uL/well in 1536-well white wall/solid bottom plates using a Multidrop Combi (ThermoFisher Scientific, Waltham, MA) dispenser. After the assay plates were incubated at 37 C/5% CO2 for 5 h, 23 nL of compounds dissolved in DMSO, positive controls or DMSO only was transferred to the assay plate by a pintool workstation (Kalypsys, San Diego, CA). The plates were incubated at 37 C/5% CO2 for 23 h, followed by addition of 1uL/well of CellTiter-Fluor reagent into the assay plates using a Flying Reagent Dispenser (Aurora Discovery, San Diego, CA) for cell viability readout that measures cytotoxicity. After 1 h incubation at 37 C/5% CO2 the fluorescence intensity was measured using a ViewLux (PerkinElmer, Shelton, CT) plate reader.
As for `CC(C)CC(=O)OCc1ccccc1`, the Potency result was “inactive”. On to `CC(=O)N1C[C@H](O)C[C@H]1C(=O)O`, for which the Potency entry is “inactive”. Still for that read-out and setting: under `CCCCOC(=O)C(C)OC(=O)CCC` (stereo not given) stands “inactive”; under `CCC(C)NC(N)=O` (stereo not given), “inactive”. In the case of `CC(C)(C)CC(C)(C)c1ccc(Nc2ccc(C(C)(C)CC(C)(C)C)cc2)cc1`, the activity change, negative = cytotoxicity is 0.0348% [at 8.39 µM]. Turning to `CSc1ccc2c(c1)N(CCC1CCCCN1C)c1ccccc1S2` (stereo not given), the Potency was 24.2 µM (active) and 26.6 µM (active). The same measure, in the same setting: under `CC(C)COC(=O)c1ccc(N)cc1` stands “inactive”; under `CNC(=O)c1c(I)c(NC(C)=O)c(I)c(C(=O)O)c1I`, “inactive”. With `Clc1ccccc1C(c1ccccc1)(c1ccccc1)n1ccnc1`, the Potency is 30.6 µM (active). Regarding `C=CC(C)(CCC=C(C)C)OC=O` (stereo not given), the Potency entry is “inactive”.

Take `CC(=O)OCC(=O)[C@@]1(O)CC[C@H]2[C@@H]3CCC4=CC(=O)C=C[C@]4(C)[C@H]3[C@@H](O)C[C@@]21C`: the Potency entry is “inactive”. As for `CCCCCCOCCOCCO`, the Potency result is “inactive”. On the same count and under the same terms, under `N=C(N=C(N)N)N1CCOCC1` stands “inactive”; under `O=C1c2c(O)ccc(Nc3ccc(CCO)cc3)c2C(=O)c2c([N+](=O)[O-])ccc(O)c21`, “inactive”. Turning to `CC1=CC[C@@H]2C[C@H]1C2(C)C`, the activity change, negative = cytotoxicity is -0.0198% [at 19 µM]. On to `CC/C=C/CCO`, for which the Potency result was “inactive”.

Take `CC(C)(C)c1ccc(C(=O)CCCCl)cc1`: the Potency entry is “inactive”.

On to `O=c1oc2c(O)c(O)cc3c(=O)oc4c(O)c(O)cc1c4c23`, for which the activity change, negative = cytotoxicity is -4.32% [at 19 µM]. Consider `Cc1ncc(CO)c(CN)c1O`, for which the Potency result is “inactive”.

Take `Nc1ccccc1S(=O)(=O)O`: the Potency entry was “inactive”. Consider `CC1(C)O[C@@H]2C[C@H]3[C@@H]4C[C@H](F)C5=CC(=O)C=C[C@]5(C)[C@@]4(F)[C@@H](O)C[C@]3(C)[C@]2(C(=O)CO)O1`, for which the Potency result was “inactive”. Take `NC/C=C/C(=O)O`: the Potency entry is “inactive”. Still for that read-out and setting: under `COc1ccc(C#N)cc1` stands “inactive”; under `CCC(COC(=O)CCS)(COC(=O)CCS)COC(=O)CCS`, “inactive”.

With `CCCCCCCC(=O)[O-].CCCCCCCC(=O)[O-].[Zn+2]`, the Potency result is “inactive”.

Regarding `CC(C)CCCCCOC(=O)CCS`, the Potency result was “inactive”.

As for `O=C(O)c1ccc(OCCCOc2ccc(C(=O)O)cc2)cc1`, the Potency result was “inactive”.

In the case of `CC/C=C\CCOC(=O)CCCCC`, the Potency result is “inactive”. The same measure, in the same setting: the value for `CCC(C)C1CCCCC1=O` (stereo not given) was “inactive”; that for `CC(C)(C)C(=O)C(Oc1ccc(Cl)cc1)n1ccnc1` (stereo not given) was “inactive”. Same read-out and setting: under `C=CCCC(=O)/C=C/C1C(C)=CCCC1(C)C` (stereo not given) stands “inactive”; under `CC#N`, “inactive”; under `COC(=O)Nc1ccc(Cl)c(Cl)c1`, “inactive”. Still for that read-out and setting: under `CNCCO` stands “inactive”; under `CCCCCCCCCCCCCCCCC`, “inactive”; under `Nc1ccc(NCCO)c([N+](=O)[O-])c1`, “inactive”. With `C=C(C)C(=O)OCCNC(C)(C)C`, the Potency result was “inactive”. Still for that read-out and setting: under `Cc1ccccc1C(N)=O` stands “inactive”; under `C[C@@H](O)[C@H]1C(=O)N2C(C(=O)O)=C([C@H]3CCCO3)S[C@H]12`, “inactive”.

As for `CCCC(=O)OCC(COC(=O)CCC)OC(=O)CCC`, the Potency result is “inactive”.

Values taken from PubChem BioAssay (Tox21).
